System: ACVR2A
Details: concentration: 1 μM,replicates: in singlicate; n = 1
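Further: KINOMEscan kinase panel screen.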

| Compound | %Inh |
| --- | --- |
| CN1CCN(CCNc2nc3cc(Oc4ccc(NC(=O)Nc5cc(C(F)(F)F)ccc5F)cc4)ccc3[nH]2)CC1.Cl.Cl [GW768504] | 0% |
| COc1cccc(OC)c1C(=O)Nc1cccc(-c2nn3ccccc3c2-c2ccnc(Nc3cccc(F)c3)n2)c1 [GSK361065] | 7% |
| CC(=O)Nc1ccc(-c2cc3ncnc(SCC(=O)O)c3s2)cc1 | 4% |
| COC(=O)c1cccc(NC(=O)NC2CCN(c3ccnc(Nc4cc(OC)c(OC)c(OC)c4)n3)C2)c1 (stereo not drawn) [GSK1379767] | 35% |
| NC(=O)Nc1sc(-c2ccc(F)cc2)cc1C(N)=O [GW789449] | 31% |
| CCOC(=O)N1CCC(n2cnc(-c3ccc(F)cc3)c2-c2ccnc(N)n2)CC1 [SB-219952] | 0% |
| C[C@@H]1CCN(C(=O)N2CCCC2)C[C@@H]1N(C)c1ncnc2[nH]ccc12 | 3% |
| COc1cccc(C2=C(Nc3cccc(Cl)c3)C(=O)NC2=O)c1 [SB-341556] | 0% |
| COC(=O)c1cccc(NC(=O)NC2CCN(c3ccnc(NCc4ccc(F)cc4)n3)CC2)c1 [GSK1379860] | 0% |
| O=C(Nc1ccc(Oc2ccc3nc(NC(=O)C4CC4)cn3n2)c(F)c1)c1cccn(-c2ccccc2)c1=O | 28% |
| Cn1ccc2ncnc(Oc3ccc(NC(=O)Nc4cncc(C(F)(F)F)c4)c(Cl)c3)c21 | 0% |
| CSc1nccc(-c2c(-c3ccc(F)cc3)ncn2CCCN2CCOCC2)n1.Cl [SB-217146] | 0% |
